# Laboratory results: article PMC11062922 (Nature Chemical Biology, 2023)
# Where two headings read alike, the source gives them in different places.
# Key:
# Set-up in all cases: species or system human, MV4-11 + K-562 + COLO205 + SK-N-BE2 + OVCAR-8
# BMP2K = conditions: read-out: apparent Kd, compound concentrations: 100 nM and 1000 nM (sheet 'Samples'), n = 1
# FER = conditions: read-out: apparent Kd, n = 1
# MARK4 = conditions: read-out: apparent Kd, compound concentrations: 100 nM and 1000 nM (sheet 'Samples'), n = 1
# MYLK3 = conditions: read-out: apparent Kd, compound concentrations: 100 nM and 1000 nM (sheet 'Samples'), n = 1
# PAK4 = conditions: read-out: apparent Kd, n = 1
# PIP4K2C = conditions: read-out: apparent Kd, n = 1
# RPS6KA6 = conditions: read-out: apparent Kd, n = 1
# ULK1 = conditions: read-out: apparent Kd, compound concentrations: 100 nM and 1000 nM (sheet 'Samples'), n = 1
# ULK3 = conditions: read-out: apparent Kd, n = 1
# CDK6 = conditions: read-out: apparent Kd, n = 1
# CSNK1G1 = conditions: read-out: apparent Kd, compound concentrations: 100 nM and 1000 nM (sheet 'Samples'), n = 1
# ILK = conditions: read-out: apparent Kd; compound concentrations: 100 nM and 1000 nM (sheet 'Samples'), CATDS: 4.6551408852927599E-2; n = 1
# STRADA = conditions: read-out: apparent Kd, compound concentrations: 100 nM and 1000 nM (sheet 'Samples'), n = 1
# PIK3C2A = conditions: read-out: apparent Kd, compound concentrations: 100 nM and 1000 nM (sheet 'Samples'), n = 1
# MAP4K2 = conditions: read-out: apparent Kd, n = 1
# CDC42 = conditions: read-out: apparent Kd; compound concentrations: 100 nM and 1000 nM (sheet 'Samples'), CATDS: 3.5970497134968603E-2; n = 1
# MAP3K1 = conditions: read-out: apparent Kd; compound concentrations: 100 nM and 1000 nM (sheet 'Samples'), CATDS: 0.17625774536474501; n = 1
# CDC7 = conditions: read-out: apparent Kd; compound concentrations:100 nM and 1000 nM (sheet 'Samples'); n = 1
# [1] = compound concentrations:100 nM and 1000 nM (sheet 'Samples')
smiles,measurement,setting,value
O=C1N=C(NCc2cccs2)SC1Cc1ccc2ncccc2c1 (stereo not shown) [RO4629078-000],potency estimated from few doses,BMP2K; CATDS: 1.0249270291889601E-2,0.63 µM
same,potency estimated from few doses,"FER; compound concentrations: 100 nM and 1000 nM (sheet 'Samples'), CATDS: 1.87753699623531E-2",0.195 µM
same,potency estimated from few doses,MARK4; CATDS: 9.8317273929225003E-3,0.699 µM
same,potency estimated from few doses,MYLK3; CATDS: 7.0392832090842503E-3,2.17 µM
same,potency estimated from few doses,"PAK4; compound concentrations: 100 nM and 1000 nM (sheet 'Samples'), CATDS: 1.27068399594295E-2",0.391 µM
same,potency estimated from few doses,"PIP4K2C; compound concentrations: 100 nM and 1000 nM (sheet 'Samples'), CATDS: 1.8402634239812199E-2",0.201 µM
same,potency estimated from few doses,"RPS6KA6; compound concentrations: 100 nM and 1000 nM (sheet 'Samples'), CATDS: 1.4576364077707399E-2",0.301 µM
same,potency estimated from few doses,ULK1; CATDS: 1.26661320847058E-2,0.394 µM
same,potency estimated from few doses,"ULK3; compound concentrations: 100 nM and 1000 nM (sheet 'Samples'), CATDS: 7.6579624487381603E-3",1.51 µM
Cc1cccc(-c2cc(-c3c[nH]nc3-c3ccccn3)ccn2)c1 [GW679395X],potency estimated from few doses,ULK3; [1],1.45 µM
COc1cccc(-n2ncc3c(N/N=C/c4ccc(C(=O)NCCN(C)C)cc4)ncnc32)c1.Cl [GW784307A],potency estimated from few doses,BMP2K; CATDS: 2.5475842805915101E-2,2.05 µM
O=C1N=C(NCc2ccccc2)S/C1=C\c1ccc2ncccc2c1 [RO4442080-000],potency estimated from few doses,MYLK3; CATDS: 7.9842207059825906E-2,1.93 µM
COc1ccc(Nc2nccc(N3CCC(NC(=O)Nc4ccc5c(c4)OCO5)C3)n2)cc1 (stereo not shown) [GSK1379745A],potency estimated from few doses,"CDK6; compound concentrations: 100 nM and 1000 nM (sheet 'Samples'), CATDS: 3.7997833467257401E-2",1.68 µM
same,potency estimated from few doses,CSNK1G1; CATDS: 3.8833809861808503E-2,1.6 µM
same,potency estimated from few doses,ILK,1.11 µM
same,potency estimated from few doses,STRADA; CATDS: 3.4015058114393301E-2,2.21 µM
CS(=O)(=O)CCNCc1ccc(-c2ccc3ncnc(Nc4ccc(OCc5cccc(F)c5)c(C(F)(F)F)c4)c3c2)o1 [GW576484X],potency estimated from few doses,CSNK1G1; CATDS: 5.4638885824274799E-2,1.62 µM
same,potency estimated from few doses,MARK4; CATDS: 5.9224998960535298E-2,1.37 µM
same,potency estimated from few doses,PIK3C2A; CATDS: 5.2836581053762099E-2,1.74 µM
same,potency estimated from few doses,STRADA; CATDS: 5.2854601863181902E-2,1.74 µM
CN1C(=O)c2ccccc2N(C)c2nc(Nc3cnn(C4CCNCC4)c3)ncc21 [XMD-17-51],potency estimated from few doses,BMP2K; CATDS: 1.6944830002157098E-2,0.771 µM
same,potency estimated from few doses,MARK4; CATDS: 2.0662278149912901E-2,0.412 µM
same,potency estimated from few doses,ULK1; CATDS: 5.3093581497725799E-2,0.0455 µM
Cc1cccc(Nc2nc(NCCN)ncc2C(N)=O)c1 [GSK1292139B],potency estimated from few doses,"MAP4K2; compound concentrations: 100 nM and 1000 nM (sheet 'Samples'), CATDS: 7.8363425236556997E-2",1.11 µM
same,potency estimated from few doses,"PAK4; compound concentrations: 100 nM and 1000 nM (sheet 'Samples'), CATDS: 9.0340207585202004E-2",0.778 µM
COc1ccc(CNC(=O)NC2CCN(c3ccnc(Nc4cc(OC)c(OC)c(OC)c4)n3)C2)cc1 (stereo not shown) [GSK1379748A],potency estimated from few doses,"PIP4K2C; compound concentrations: 100 nM and 1000 nM (sheet 'Samples'), CATDS: 0.31006537475482299",2.12 µM
CS(=O)(=O)Cc1ccc(Nc2nccc(-c3c(-c4cccc(NC(=O)C5CCCCC5)c4)nn4ncccc34)n2)cc1 [GSK350559A],potency estimated from few doses,MAP4K2; [1],1.89 µM
same,potency estimated from few doses,PIP4K2C; [1],0.136 µM
CN(C)Cc1ccc(-c2ccc3c(Nc4ccc(Oc5ccccn5)cc4)ccnc3c2)o1 [GW567148X],potency estimated from few doses,"FER; compound concentrations: 100 nM and 1000 nM (sheet 'Samples'), CATDS: 2.46743192274099E-2",0.568 µM
same,potency estimated from few doses,"RPS6KA6; compound concentrations: 100 nM and 1000 nM (sheet 'Samples'), CATDS: 2.11191304038983E-2",0.847 µM
CN1CCN(Cc2ccc(-c3ccc4c(Nc5ccc(Oc6ccccn6)cc5)ccnc4c3)o2)CC1 [GW567140X],potency estimated from few doses,CDC42,1.29 µM
O=S(=O)(CCOCc1ccc(-c2ccc3ncnc(Nc4ccc(OCc5cccc(F)c5)c(Cl)c4)c3c2)o1)c1ccccc1 [GW615311X],potency estimated from few doses,PIK3C2A; CATDS: 2.34385173398927E-2,2.05 µM
COc1cccc(-n2cnc3c(N/N=C/c4ccncc4)ncnc32)c1 [GW813360X],potency estimated from few doses,MAP3K1,1.04 µM
COc1cc2ncn(-c3cc(OCCCc4ccccc4)c(C(N)=O)s3)c2cc1OC [GSK205189A],potency estimated from few doses,FER; [1],0.0551 µM
same,potency estimated from few doses,PAK4; [1],1.35 µM
same,potency estimated from few doses,RPS6KA6; [1],0.907 µM
Nc1ncc(-c2cn[nH]c2)c2scc(-c3ccc4c(c3)CCN4C(=O)Cc3ccccc3)c12 [GSK2593067A],potency estimated from few doses,"MAP4K2; compound concentrations: 100 nM and 1000 nM (sheet 'Samples'), CATDS: 0.15564611372576101",0.2 µM
N#Cc1cccc(Nc2nccc(-c3cnn4ncccc34)n2)c1 [GW778894X],potency estimated from few doses,CDC7,1.24 µM
same,potency estimated from few doses,CDK6; [1],1.97 µM
same,potency estimated from few doses,PIP4K2C; [1],0.113 µM
